# This excerpt belongs to a sample that is enriched for hits.
# Dicer inh = human Dicer pre-microRNA cleavage inhibition | cat-ELCCA pre-miR-21 Dicer processing, chemiluminescence; hits give high values | z-score at 25 µM | hit rate 6% among 47,000 | AID 1347074; in the data active = z-score above about 3, passing the limit was not always enough;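 also: plate controls were vehicle for no effect and no enzyme for full effect; higher signal means more uncleaved substrate so more Dicer inhibition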
# Target sequence (Q9UPY3 whole entry, looked up): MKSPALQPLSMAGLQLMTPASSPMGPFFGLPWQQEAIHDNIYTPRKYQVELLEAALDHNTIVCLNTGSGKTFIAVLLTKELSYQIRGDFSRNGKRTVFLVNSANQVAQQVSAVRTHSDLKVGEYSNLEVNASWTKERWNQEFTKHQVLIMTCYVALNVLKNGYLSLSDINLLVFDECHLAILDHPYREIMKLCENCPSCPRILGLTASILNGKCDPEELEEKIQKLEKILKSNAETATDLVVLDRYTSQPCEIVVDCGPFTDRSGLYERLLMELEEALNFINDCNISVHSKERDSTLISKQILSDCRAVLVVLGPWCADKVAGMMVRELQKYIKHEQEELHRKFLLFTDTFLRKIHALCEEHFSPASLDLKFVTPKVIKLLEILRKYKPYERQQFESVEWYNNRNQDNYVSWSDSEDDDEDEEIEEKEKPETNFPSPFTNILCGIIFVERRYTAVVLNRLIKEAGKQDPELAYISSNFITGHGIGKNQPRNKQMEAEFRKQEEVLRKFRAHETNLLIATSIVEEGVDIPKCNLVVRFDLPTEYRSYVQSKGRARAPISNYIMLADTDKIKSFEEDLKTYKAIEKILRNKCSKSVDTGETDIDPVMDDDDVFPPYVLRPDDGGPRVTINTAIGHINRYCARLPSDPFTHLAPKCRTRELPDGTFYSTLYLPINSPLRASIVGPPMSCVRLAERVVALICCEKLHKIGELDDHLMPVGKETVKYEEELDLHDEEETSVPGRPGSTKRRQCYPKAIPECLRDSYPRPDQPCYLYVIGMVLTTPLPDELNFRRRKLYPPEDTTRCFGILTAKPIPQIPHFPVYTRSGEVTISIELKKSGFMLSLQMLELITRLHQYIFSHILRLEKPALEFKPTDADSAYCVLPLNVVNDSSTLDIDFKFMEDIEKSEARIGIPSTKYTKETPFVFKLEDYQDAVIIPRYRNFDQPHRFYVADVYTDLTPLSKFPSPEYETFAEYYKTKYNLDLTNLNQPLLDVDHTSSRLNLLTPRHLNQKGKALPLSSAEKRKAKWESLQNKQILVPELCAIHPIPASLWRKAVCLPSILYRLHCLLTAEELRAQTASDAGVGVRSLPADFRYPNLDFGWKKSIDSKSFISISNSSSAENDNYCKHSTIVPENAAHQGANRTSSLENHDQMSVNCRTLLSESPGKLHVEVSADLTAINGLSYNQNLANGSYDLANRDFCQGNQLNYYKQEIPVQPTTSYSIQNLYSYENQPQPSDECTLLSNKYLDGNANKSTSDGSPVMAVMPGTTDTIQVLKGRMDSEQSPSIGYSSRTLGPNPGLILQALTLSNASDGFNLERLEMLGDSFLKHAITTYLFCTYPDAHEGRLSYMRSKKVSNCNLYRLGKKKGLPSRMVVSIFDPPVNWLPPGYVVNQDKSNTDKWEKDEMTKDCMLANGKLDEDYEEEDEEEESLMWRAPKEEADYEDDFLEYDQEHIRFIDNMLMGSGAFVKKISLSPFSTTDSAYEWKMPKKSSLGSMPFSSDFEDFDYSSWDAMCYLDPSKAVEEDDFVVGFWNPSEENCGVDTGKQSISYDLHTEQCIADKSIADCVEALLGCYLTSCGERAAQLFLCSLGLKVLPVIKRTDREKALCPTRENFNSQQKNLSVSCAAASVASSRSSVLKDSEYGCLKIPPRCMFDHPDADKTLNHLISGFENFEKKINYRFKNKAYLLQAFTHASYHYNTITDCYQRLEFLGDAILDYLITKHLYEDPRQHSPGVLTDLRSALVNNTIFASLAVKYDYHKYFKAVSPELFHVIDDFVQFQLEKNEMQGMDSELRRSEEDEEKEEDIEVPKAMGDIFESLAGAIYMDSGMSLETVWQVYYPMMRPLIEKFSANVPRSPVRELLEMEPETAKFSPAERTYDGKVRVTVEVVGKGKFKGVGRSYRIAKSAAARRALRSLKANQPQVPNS
# The depositor's hits bear a star.
SMILES,Dicer inh
O=C(O)COCC(=O)N1CCC(n2cccc2)CC1,-0.37
N#CCCNC(Cc1ccccc1)C(=O)O (stereo unspecified),-0.25
Cc1ccc(N2C(=O)C3CCC(C)CC3C2=O)cc1 (stereo unspecified),0.19
Cc1ccc(C(=O)CSc2ncn[nH]2)c(C)c1,1
COc1ccccc1C1C(C(=O)OC2CCCC2)=C(C)NC2=C1C(=O)CC(C)(C)C2 (stereo unspecified),-0.28
CS/C(NCc1cccs1)=C(\C#N)S(=O)(=O)c1ccc(Cl)cc1,-0.81
Cc1cccc(NS(=O)(=O)c2ccc3c4c(cccc24)C(=O)N3)c1C,-0.37
Cc1ccc(-c2nnc(NC3CCCCC3)c3ccccc23)cc1S(=O)(=O)NCC1CCCO1 (stereo unspecified),-0.59
Cc1c(-c2ccc(-c3ccccc3F)cc2)nc2ccc(F)cc2c1C(=O)O,0.46
CCOc1ccc(C)cc1S(=O)(=O)n1cnc2cc(C)c(C)cc21,-0.21
O=C(NC(=S)NN1CCCCC1)c1csc([N+](=O)[O-])c1,2.2
Cc1ccc2c(c1)n(S(=O)(=O)c1ccc(F)cc1)c(=O)n2S(=O)(=O)c1ccc(F)cc1,1
N#Cc1c(F)cccc1Sc1ccc(Cl)cc1,0.11
CCOC(=O)c1sc(SC(C)C)c(C#N)c1-c1ccc(Cl)cc1,5*
O=S(=O)(c1cc(Br)c(Br)s1)N1CCCC1,3.1*
O=C(CSc1ncccc1C(F)(F)F)c1ccc(Cl)cc1,-0.94
Cc1ccc(-c2cc(O)cc3sc(=O)oc23)cc1Cl,5.3*
O=C(Nc1ccc(N2CCOCC2)cc1)c1cc2cc(Cl)ccc2[nH]1,4*
O=C1CCSC2=C1CS(=O)(=O)c1ccc(Cl)cc12,0.3
N#Cc1c(-c2cccnc2)[nH]c(=S)[nH]c1=O,-0.38
CC1(C)NC(=O)N(CC(O)COc2ccc(Br)cc2)C1=O (stereo unspecified),3.1*
Cc1cc(C)c(C#N)c(Nc2ccc(F)cc2)n1,-0.61
O=C(Nc1cccc2cccnc12)c1sc2ccccc2c1Cl,-1.4
COc1ccc(C2=NN3C(C2)c2cc(OC)ccc2OC3c2cccnc2)cc1 (stereo unspecified),4.8*
CCNc1nc(SCC(=O)c2ccccc2)nc2sc3c(c12)CCC(C)C3 (stereo unspecified),0.5
SMILES,Dicer inh
COCCNC(=O)c1cc2n(n1)C(C(F)(F)F)CC(c1ccco1)N2 (stereo unspecified),-0.64
Cc1cc(C)cc(Sc2ccc3nnc(-c4ccccc4)n3n2)c1,1.3
CS(=O)(=NS(=O)(=O)c1ccccc1Cl)c1ccc(C(F)(F)F)cn1 (stereo unspecified),-1.4
CSc1ccc(CN2CCN(S(=O)(=O)c3ccc4ccccc4c3)CC2)cc1,3.4*
Cc1cc(C)c2c(=O)c(C3C4=C(CC(C)(C)CC4=O)OC4=C3C(=O)CC(C)(C)C4)coc2c1,1.4
N#CC1c2ccccc2C=CN1C(=O)C1=CCCCC1 (stereo unspecified),-0.37
Cc1c(-c2ccnc(NC(=O)c3ccc(Cl)cc3)n2)sc2ccc(Cl)cc12,0.48
O=C(c1sc2cc(Cl)ccc2c1Cl)N1CCCCC1,-0.54
COc1cccc2c1OC(c1ccc(F)cc1)N1N=C(c3ccccc3O)CC21 (stereo unspecified),8.6*
CCc1sc(NC2=NS(=O)(=O)c3ccccc32)nc1-c1ccccc1,-0.27
FC(F)(F)c1cc(-c2ccc3c(c2)CCC3)nc2cc(-c3ccc(Cl)cc3)nn12,-0.28
CSc1nc(-c2ccco2)nn1C(=O)c1ccc(C)cc1,3.2*
O=C(O)Cc1nc2ccc(Cl)cc2[nH]1,-0.26
CCCCCCCC(=O)Nc1nc2c(s1)CCc1cc(OC)ccc1-2,0.09
CC(=O)n1ccc(-c2ccc(C#Cc3ccccc3)cc2)n1,-1.5
C=CCN(c1nc(C)c(Br)c(OC)n1)S(=O)(=O)c1ccc(C)cc1,3.6*
Cc1ccc(-c2cc(Cc3cccs3)c(=O)[nH]n2)cc1,16
CC1=C(C(=O)OCCOC(C)C)C(c2ccc(F)cc2)C2=C(CC(c3cccs3)CC2=O)N1 (stereo unspecified),2.4
COc1ccc(Nc2ncnc(N)n2)cc1,1.1
COc1cccc(-c2ccnc3[nH]n(-c4nc(C)cc(C)n4)c(=O)c23)c1,1.2
Cn1c(=O)[nH]c(=O)c2c1nc1n2CCN1Cc1ccco1,-0.49
Cc1ccc(-c2nnc(-c3ccccc3)o2)cc1,2
CCOc1ccc2ccccc2c1/C=C1\N=C(SCC)SC1=O,0.11
CCn1c[n+](CC(O)COc2ccccc2C)c2ccccc21 (stereo unspecified),-1.8
CC1=CC(C)(C)N(C(=O)Nc2cccc(Cl)c2)c2ccccc21,1.6
SMILES,Dicer inh
Fc1cccc(NC(=S)NNc2ccccc2)c1,5.9*
CC1(C)CC(=O)C2=C(C1)Nc1ncnn1C2c1ccccc1 (stereo unspecified),1.9
Cc1cc(C)nc(SCC(=O)c2ccc(F)cc2F)n1,3.7*
CCNC(=O)C(=O)NCC1CCCO1 (stereo unspecified),2
CC(C)Cn1c(=N)c(C#N)cc2c(=O)n3ccccc3nc21,-0.64
O=C(Nc1cc(Cl)cc(Cl)c1)N1CCCc2ccccc21,-0.22
Cc1ccc2nc(-c3ccc(N)cc3)oc2c1,0.3
C=CCN1C(=O)C2(/C(=C(/O)c3ccc(F)cc3)C(=O)C(=O)N2CCCN(C)C)c2ccccc21 (stereo unspecified),2.1
CN(C)NC(=S)Nc1cccc(Cl)c1Cl,1.1
Fc1ccc(-n2nnnc2-c2cnn(-c3ccccc3Cl)c2C(F)(F)F)cc1,-1.6
Cc1cc(C)c2c(N)c(C(=O)c3ccccc3Cl)sc2n1,-2.3
O=C1OC2(O)C3C4C=CC(C4)C3C(=O)N2c2ccccc21 (stereo unspecified),4.9*
FC(F)(F)c1cc2[nH]c(=S)[nH]c2cc1Cl,0.12
O=C(CN1C2=NCCN2c2ccccc21)c1ccccc1,0.89
Clc1ccc(-c2nnnn2Cc2ccccc2)cc1,-0.12
CCc1cc2c(=O)c(-c3nc4ccccc4[nH]3)coc2c(CN(CC)CC)c1O,0.96
O=C1CCC2C(=O)N(Cc3ccccc3)C(=O)C2C1 (stereo unspecified),2.4
CCCCCNc1ncnc2c1sc1nc3c(cc12)COC(C)(C)C3,1.8
NC(N)=NC(N)=Nc1ccc(I)cc1,0.02
Cc1c(-c2ccc(Cl)cc2)nc(N)c(C#N)c1-c1ccco1,0.75
